Records with an inconclusive call do not appear. The source made the active and inactive calls. Unless noted, calls come from the whole dose curve.
Experiments:
[1] = Nuclear factor erythroid 2-related factor 2/antioxidant responsive element (Nrf2/ARE) small molecule agonists: qHTS cell viability counter screen in human keratinocytes (AID 1919968; active = well fitted curve in the direction sought with a large enough effect in the repeat runs; an effect the other way counts as inactive or inconclusive; note: nearly all actives have a fitted effect of over 55% in size)
Summary of the method: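 Cells of the KeratinoSens line were plated at 1,500 per well and left for 5 h before compound transfer from DMSO stocks. After a 23 h incubation (37 C, 5% CO2), CellTiter-Fluor was added. Signal was taken as fluorescence intensity 1 h later.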

[2] = Nuclear factor erythroid 2-related factor 2/antioxidant responsive element (Nrf2/ARE) small molecule agonists: luciferase reporter gene qHTS assay in human keratinocytes (AID 1919969); note: nearly all actives have a fitted effect of over 35% in size
[3] = molecular target: Gonadotropin-releasing hormone receptor (Homo sapiens) (UniProt P30968); assay: Human gonadotropin-releasing hormone receptor (GnRHR) small molecule agonists, calcium flux assay in GnRHR-HEK293 cells (AID 1920063); note: nearly all actives have a fitted effect of over 35% in size
Chain of Gonadotropin-releasing hormone receptor (Homo sapiens) (P30968 whole entry, looked up): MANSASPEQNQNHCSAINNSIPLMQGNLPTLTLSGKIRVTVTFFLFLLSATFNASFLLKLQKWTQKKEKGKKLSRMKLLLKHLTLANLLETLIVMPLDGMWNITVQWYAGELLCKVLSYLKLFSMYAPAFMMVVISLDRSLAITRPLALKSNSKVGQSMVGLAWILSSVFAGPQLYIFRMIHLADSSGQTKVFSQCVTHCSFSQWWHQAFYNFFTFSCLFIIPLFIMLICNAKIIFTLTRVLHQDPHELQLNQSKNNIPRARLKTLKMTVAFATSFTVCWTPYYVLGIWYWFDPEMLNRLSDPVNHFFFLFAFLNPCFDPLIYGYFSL
Summary of the method: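 Compounds dissolved in DMSO are pin-transferred onto dye-loaded GnRHR-HEK293 cells, which were seeded 18 h before at 37 C/5% CO2. Calcium signal is read as fluorescence intensity at 1 s intervals for 3 min.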

[4] = molecular target: KiSS-1 receptor (Homo sapiens) (UniProt Q969F8); assay: Human kisspeptin (KISS1R) small molecule agonists, calcium flux assay in KISS1R-HEK293 cells (AID 1920064; active = well fitted curve in the direction sought with a large enough effect in the repeat runs; an effect the other way counts as inactive or inconclusive)
Chain of KiSS-1 receptor (Homo sapiens) (Q969F8 whole entry, looked up): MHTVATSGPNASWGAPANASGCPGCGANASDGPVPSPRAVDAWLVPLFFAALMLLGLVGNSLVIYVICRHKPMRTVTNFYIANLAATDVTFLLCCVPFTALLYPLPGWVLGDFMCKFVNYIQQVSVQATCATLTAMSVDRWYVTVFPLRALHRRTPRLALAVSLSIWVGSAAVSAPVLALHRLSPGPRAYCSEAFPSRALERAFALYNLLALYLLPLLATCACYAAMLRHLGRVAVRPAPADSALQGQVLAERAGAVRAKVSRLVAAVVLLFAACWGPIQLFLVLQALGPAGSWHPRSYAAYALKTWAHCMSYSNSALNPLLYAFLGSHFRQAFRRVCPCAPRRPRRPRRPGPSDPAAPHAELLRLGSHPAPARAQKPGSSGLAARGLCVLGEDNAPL
Summary of the method: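 Cell line: HEK293, stable human KISS1R. Dye loading 1 h at 37 C after 18 h culture. Read: kinetic fluorescence, 480/540 nm, 3 min at 1 s intervals.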

[5] = G protein-coupled receptor (GPCR) small molecule agonists, calcium flux assay: HEK293 wild type cell line counter screen (AID 1920065)
Summary of the method: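 Tox21 10K compounds, 15 concentrations each in triplicate, pin-transferred in DMSO onto dye-loaded cells; kinetic read at 480/540 nm for 3 min, 1 s intervals.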

[6] = p53 small molecule agonists, cell-based qHTS assay with human liver microsomes (AID 1963577);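 note: p53 response element beta-lactamase reporter cells with liver microsomes plus NADPH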
Summary of the method: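 In this qHTS, p53 response-element beta-lactamase cells receive test compound together with a microsome/NADPH activating system (0.5 mg/mL final each) and are incubated 16 h at 37 C before LiveBLAzer fluorescence detection.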

[7] = p53 small molecule agonists, cell-based qHTS assay with rat liver microsomes (AID 1963578)
Summary of the method: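 Agonist mode in p53RE-bla reporter cells, with compounds co-incubated 16 h at 37 C alongside 0.5 mg/mL rat liver microsomes and 0.5 mg/mL NADPH (final), followed by a 2 h LiveBLAzer detection step.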

[8] = p53 small molecule agonists, cell-based qHTS assay with human liver microsomes: qHTS cell viability counter screen (AID 1963579); note: nearly all actives have a fitted effect of over 45% in size
Summary of the method: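 Metabolically activated exposure: compounds, human liver microsomes and NADPH (0.5 mg/mL final apiece) were added to p53RE-bla cells seeded 5 h earlier, left 16 h at 37 C, and then assessed for viability by CellTiter-Glo luminescence.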

[9] = p53 small molecule agonists, cell-based qHTS assay with rat liver microsomes: qHTS cell viability counter screen (AID 1963580); note: nearly all actives have a fitted effect of over 45% in size
Summary of the method: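 Cytotoxicity counter screen: intracellular ATP read by CellTiter-Glo luminescence in the p53 reporter wells. HCT-116 p53RE-bla cells were treated for 16 h at 37 C alongside rat liver microsomes and NADPH, each 0.5 mg/mL final.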

[10] = p53 small molecule agonists, cell-based qHTS assay: qHTS cell viability counter screen (AID 1963581); note: nearly all actives have a fitted effect of over 45% in size
Summary of the method: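 ATP content measured by luminescence in HCT-116 p53RE-bla cells treated 16 h at 37 C, same wells as the reporter screen.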

[11] = p53 small molecule agonists, cell-based qHTS assay (AID 1963582; active = well fitted activation curve with a large enough effect in the signal ratio in the repeat runs, not every such curve was filed as active; the % refers to the signal ratio)
Summary of the method: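 16 h compound exposure (37 C) of p53 response element–bla cells, preceded by 5 h recovery at 37 C/5% CO2; read-out via LiveBLAzer B/G FRET substrate, 2 h RT, fluorescence intensity.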

[12] = molecular target: 5-hydroxytryptamine receptor 2A (Homo sapiens) (UniProt P28223); assay: 5-hydroxytryptamine receptor 2A (HTR2A) small molecule antagonists, cell-based qHTS assay (AID 1963586); note: nearly all actives have a fitted effect of over 45% in size; note: potency is the fitted concentration of half-maximal effect
Chain of 5-hydroxytryptamine receptor 2A (Homo sapiens) (P28223 whole entry, looked up): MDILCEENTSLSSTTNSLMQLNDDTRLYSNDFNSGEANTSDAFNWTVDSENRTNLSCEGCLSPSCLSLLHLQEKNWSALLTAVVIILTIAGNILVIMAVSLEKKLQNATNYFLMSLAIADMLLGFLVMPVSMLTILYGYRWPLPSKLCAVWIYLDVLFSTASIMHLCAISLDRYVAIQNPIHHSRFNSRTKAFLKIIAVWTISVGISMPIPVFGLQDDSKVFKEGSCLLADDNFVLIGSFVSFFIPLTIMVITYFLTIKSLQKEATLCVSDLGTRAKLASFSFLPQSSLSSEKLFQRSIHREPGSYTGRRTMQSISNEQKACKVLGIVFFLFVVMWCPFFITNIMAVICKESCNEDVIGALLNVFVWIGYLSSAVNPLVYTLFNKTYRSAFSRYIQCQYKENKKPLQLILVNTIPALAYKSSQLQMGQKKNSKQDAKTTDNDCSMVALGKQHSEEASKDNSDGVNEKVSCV
Summary of the method: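 CHO cells stably expressing human HTR2A were plated for 18 h at 37 C, then loaded with calcium dye for 1 h. Compounds were preincubated 5 min at room temperature before DOI (4 nM solution) was added. Kinetic fluorescence was read for 3 min.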

[13] = molecular target: 5-hydroxytryptamine receptor 2A (Homo sapiens) (UniProt P28223); assay: 5-hydroxytryptamine receptor 2A (HTR2A) small molecule agonists, cell-based qHTS assay (AID 1963587); note: nearly all actives have a fitted effect of over 30% in size
Summary of the method: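 Kinetic calcium-flux fluorescence (2 min, 1 sec intervals) after compound addition in agonist mode. HTR2A-CHO cells were cultured 18 h, then dye-loaded 1 h at 37 C.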

[14] = molecular target: Muscarinic acetylcholine receptor M1 (Homo sapiens) (UniProt P11229); assay: Cholinergic receptor muscarinic 1 (CHRM1) small molecule antagonists, cell-based qHTS assay (AID 1963588); note: nearly all actives have a fitted effect of over 40% in size; note: potency is the fitted concentration of half-maximal effect
Chain of Muscarinic acetylcholine receptor M1 (Homo sapiens) (P11229 whole entry, looked up): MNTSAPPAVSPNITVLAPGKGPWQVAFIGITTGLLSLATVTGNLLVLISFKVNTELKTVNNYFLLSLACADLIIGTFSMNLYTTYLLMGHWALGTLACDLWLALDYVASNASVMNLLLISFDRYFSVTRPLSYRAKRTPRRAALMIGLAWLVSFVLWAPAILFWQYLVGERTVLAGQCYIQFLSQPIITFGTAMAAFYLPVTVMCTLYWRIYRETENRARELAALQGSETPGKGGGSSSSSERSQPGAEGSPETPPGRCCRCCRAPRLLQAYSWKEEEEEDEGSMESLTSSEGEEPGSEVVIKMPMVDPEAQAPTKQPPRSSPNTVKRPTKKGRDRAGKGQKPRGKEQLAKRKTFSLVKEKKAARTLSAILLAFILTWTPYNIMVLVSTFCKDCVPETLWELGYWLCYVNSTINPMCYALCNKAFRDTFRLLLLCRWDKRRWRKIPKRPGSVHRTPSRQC
Summary of the method: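 Compounds were tested at 15 concentrations in three independent runs. Dye-loaded CHRM1-CHO cells were exposed 5 min at room temperature before stimulation by acetylcholine added at 50nM. Intracellular calcium was read kinetically on FDSS for 3 min.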

[15] = molecular target: Muscarinic acetylcholine receptor M1 (Homo sapiens) (UniProt P11229); assay: Cholinergic receptor muscarinic 1 (CHRM1) small molecule agonists, cell-based qHTS assay (AID 1963589); note: nearly all actives have a fitted effect of over 35% in size
Summary of the method: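 Homogeneous fluorescence calcium flux, agonist mode. Human M1-expressing CHO cells; compound dosed at 15 concentrations, three independent runs; signal sampled every 1 sec.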

[16] = cAMP Responsive Elements (CRE) small molecule agonists, cell-based qHTS assay (AID 1963590)
Summary of the method: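 HEK 293T cells stably bearing CRE-bla were plated at 2,000 cells per well and rested 18 h. Compounds, positive controls or DMSO were added for 3 h at 37 C. LiveBLAzer B/G substrate was then loaded for 2 h at room temperature.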

[17] = cAMP Responsive Elements (CRE) small molecule antagonists, cell-based qHTS assay (AID 1963591; active = well fitted inhibition curve with a large enough effect in the signal ratio in the repeat runs, not every such curve was filed as active; the % refers to the signal ratio)
Summary of the method: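 First, CRE-bla HEK293T cells settled 18 h at 37 C. Next, compound and 0.25 uM final NKH477 were applied for 3 h. Last, LiveBLAzer B/G substrate was loaded for 2 h at room temperature.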

[18] = molecular target: Beta-2 adrenergic receptor (Homo sapiens) (UniProt P07550); assay: Adrenergic beta2 receptor (ADRB2) small molecule antagonists, cell-based qHTS assay (AID 1963592); note: series mostly up to about 92 µM; nearly all actives have a fitted effect of over 50% in size
Chain of Beta-2 adrenergic receptor (Homo sapiens) (P07550 whole entry, looked up): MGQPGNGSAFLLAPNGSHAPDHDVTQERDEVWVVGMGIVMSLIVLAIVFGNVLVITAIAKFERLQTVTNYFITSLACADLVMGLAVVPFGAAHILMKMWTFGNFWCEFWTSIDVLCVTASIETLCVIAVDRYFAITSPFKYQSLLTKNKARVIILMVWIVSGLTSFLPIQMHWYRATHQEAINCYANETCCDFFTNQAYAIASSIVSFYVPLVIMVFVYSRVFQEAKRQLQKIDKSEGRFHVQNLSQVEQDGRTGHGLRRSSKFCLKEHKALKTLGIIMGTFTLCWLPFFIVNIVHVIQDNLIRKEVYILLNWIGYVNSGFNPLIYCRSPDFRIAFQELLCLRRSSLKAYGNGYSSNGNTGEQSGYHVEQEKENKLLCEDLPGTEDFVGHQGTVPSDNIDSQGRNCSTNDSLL
Summary of the method: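 Assay format: CHO-ADRB2 cells, 18-20hr seeding at 37C/5% CO2, then compound plus 1nM isoproterenol agonist mix for 0.5hr RT. Homogeneous time-resolved fluorescence cAMP detection after 1hr, expressed as 665/615 nm ratio.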

[19] = molecular target: Beta-2 adrenergic receptor (Homo sapiens) (UniProt P07550); assay: Adrenergic beta2 receptor (ADRB2) small molecule agonists, cell-based qHTS assay (AID 1963593);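 note: CHO cells stably overexpressing human ADRB2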
Summary of the method: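 CHO cells stably over-expressing ADRB2 were plated overnight at 37C, then dosed with compounds plus a stimulation mix containing 100uM IBMX and 25uM Ro-20-1724 for 0.5hr at room temperature. cAMP was measured by HTRF competition, 1hr.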

[20] = molecular target: D(2) dopamine receptor (Homo sapiens) (UniProt P14416); assay: Dopamine D2 receptor (DRD2) small molecule agonists, cell-based qHTS assay (AID 1963594); note: nearly all actives have a fitted effect of over 35% in size
Chain of D(2) dopamine receptor (Homo sapiens) (P14416 whole entry, looked up): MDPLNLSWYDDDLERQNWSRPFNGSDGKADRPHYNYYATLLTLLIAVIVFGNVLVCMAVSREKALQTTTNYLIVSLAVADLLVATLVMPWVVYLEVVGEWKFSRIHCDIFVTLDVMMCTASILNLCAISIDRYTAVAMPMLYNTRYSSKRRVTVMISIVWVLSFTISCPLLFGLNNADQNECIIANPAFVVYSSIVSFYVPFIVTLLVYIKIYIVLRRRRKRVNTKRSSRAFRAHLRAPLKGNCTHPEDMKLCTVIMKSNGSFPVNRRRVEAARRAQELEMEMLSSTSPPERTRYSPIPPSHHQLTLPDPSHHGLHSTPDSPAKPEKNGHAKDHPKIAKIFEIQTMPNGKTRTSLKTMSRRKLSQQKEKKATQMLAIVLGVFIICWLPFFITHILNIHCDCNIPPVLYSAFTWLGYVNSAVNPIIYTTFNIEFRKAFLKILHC
Summary of the method: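 cAMP accumulation in DRD2-HEK293 cells measured by HTRF after 1 h detection; compounds added 10 min before NKH477 (200nM […]) forskolin-analogue stimulation, 30 min at room temperature, with Ro20-1724 present at 0.1 mM final.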

Measured: Potency

Cc1nc(-c2ccc3c(c2)CCN(CCC2CCC(NC(=O)/C=C/c4ccc(F)cc4)CC2)CC3)no1 (stereo not given)
active: [14] 0.266 µM
inactive: all other assays above

CCCCCCCCc1ccc(Nc2ccc(CCCCCCCC)cc2)cc1
inactive: all assays above

c1ccc(CSCc2ccccc2)cc1
inactive: all assays above

C=CC(=O)CCCCC
inactive: all assays above

NNS(=O)(=O)c1ccc(Oc2ccc(S(=O)(=O)NN)cc2)cc1
inactive: all assays above

Cc1ccc(C2OC[C@@H]3OC(c4ccc(C)cc4)O[C@H]([C@H](O)CO)[C@@H]3O2)cc1 (stereo not given in full)
inactive: all assays above

CN(C1CCCCC1)S(=O)(=O)c1ccccc1N
active: [12] 37.5 µM
inactive: all other assays above

From PubChem BioAssay (Tox21)
